# Values without a mark were called inactive.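 How the source made its calls: active = AUC reduced over 20% with Padj below 0.05 in at least 2 of 3 replicates; inactive = otherwise.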
# Legend:
# Test in all cases: growth AUC relative to DMSO control (median of replicates) (fraction); higher = more growth (less inhibition), active = hit call of the paper
# Details in all cases: 20 µM; 24 h
# Akkermansia muciniphila = tested on: Akkermansia muciniphila
# Outline: (§1)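 OD600 was recorded every hour for 24 h in anaerobic monocultures of gut bacteria kept at 37 °C in mGAM, seeded at OD600 0.05 and given 20 µM compound in 1% DMSO. The area under each growth curve was scaled to the plate median of solvent-only wells, or to row and column medians for the industrial chemical plate. Before this step, the minimum OD was set to 0. Reported values are medians of three biological replicates run on separate days.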
# Bacteroides caccae = tested on: Bacteroides caccae
# Outline: as §1
# Bacteroides clarus = tested on: Bacteroides clarus
# Outline: as §1
# Bacteroides dorei = tested on: Bacteroides dorei
# Outline: as §1
# Bacteroides stercoris = tested on: Bacteroides stercoris
# Outline: as §1
# [1] = tested on: Bacteroides thetaiotaomicron
# Outline: as §1
# Bacteroides uniformis = tested on: Bacteroides uniformis
# Outline: as §1
# [2] = tested on: Bifidobacterium longum subsp. longum
# Outline: as §1
# Clostridium difficile = tested on: Clostridium difficile
# Outline: as §1
# Collinsella aerofaciens = tested on: Collinsella aerofaciens
# Outline: as §1
SMILES,growth AUC (Akkermansia muciniphila),growth AUC (Bacteroides caccae),growth AUC (Bacteroides clarus),growth AUC (Bacteroides dorei),growth AUC (Bacteroides stercoris),growth AUC [1],growth AUC (Bacteroides uniformis),growth AUC [2],growth AUC (Clostridium difficile),growth AUC (Collinsella aerofaciens)
CCNc1nc(NC(C)(C)C)nc(SC)n1,1.02,0.947,0.94,0.871,1.07,0.728,0.905,0.915,0.967,1
ClCC1C(CCl)C2(Cl)C(Cl)=C(Cl)C1(Cl)C2(Cl)Cl (stereo not given),0.995,0.971,0.999,0.972,0.985,0.994,1.01,1.02,0.989,0.962
CCNc1nc(NC(C)C)[nH]c(=O)n1,0.993,1,1.02,1.04,0.998,1,1.07,0.962,1.05,1.02
O=C(Nc1ccccc1)N(Cc1ccc(Cl)cc1)C1CCCC1,0.953,0.983,0.991,0.991,0.972,0.964,0.969,1.02,1.03,0.98
OC(c1ccc(F)cc1)(c1cncnc1)c1ccccc1Cl (stereo not given),0.95,0.993,0.951,0.966,0.991,0.942,0.954,1.01,0.966,0.988
CCNS(=O)(=O)C(F)(F)C(F)(F)C(F)(F)C(F)(F)C(F)(F)C(F)(F)C(F)(F)C(F)(F)F,0.945,0.986,0.906,1.02,0.896,0.993,0.966,0.905,1.04,1.13
COC(=O)c1ccccc1S(=O)(=O)NC(=O)N(C)c1nc(C)nc(OC)n1,0.981,0.984,0.979,0.984,1.05,0.99,1,1.01,0.984,1.03
O=[N+]([O-])c1c(Cl)c(Cl)c(Cl)c(Cl)c1Cl,0.814,0.777,0.816,0.972,0.986,0.915,0.917,0.808,1.01,1.04
CCC(C)(C)c1ccc(O)cc1,0.91,1.01,0.981,1.03,0.859,1,1,1.08,1.06,1.01
CCCCN(CC)c1c([N+](=O)[O-])cc(C(F)(F)F)cc1[N+](=O)[O-],0.993,1,0.964,1.01,1,1.02,0.99,1.01,1.11,1.04
O=c1oc2ccccc2c(O)c1C1CCCc2ccccc21 (stereo not given),1.15,0.938,0.916,0.926,1.09,0.796 (active),0.701 (active),1.09,1.02,1
COC(=O)COc1cc(Cl)c(Cl)cc1Cl,0.868,1.01,0.952,1,1.01,0.97,0.966,0.906,1.01,1
COc1cc(OC)n2nc(S(=O)(=O)Nc3c(Cl)ccc(C)c3Cl)nc2n1,1.05,0.98,0.962,1.06,0.969,0.99,0.964,0.976,1.08,1.11
Cc1cc(C)c(C2=C(OC(=O)CC(C)(C)C)C3(CCCC3)OC2=O)c(C)c1,1.2,0.977,1,0.988,1.23,1.05,0.958,1.05,0.98,1.02
CNC(=O)ON=C(CS(C)=O)C(C)(C)C (stereo not given),1.08,1.02,0.997,1.01,0.97,1.02,1.01,0.955,1.02,1
CCOP(=S)(OCC)SCSc1ccc(Cl)cc1,1.04,0.954,0.972,0.984,1.09,0.987,0.943,1.03,1,0.963
O=C(NC(=O)c1c(F)cccc1F)Nc1cc(Cl)c(OC(F)(F)C(F)C(F)(F)F)cc1Cl (stereo not given),0.997,0.981,0.982,1.02,1.01,0.99,0.962,0.981,1.04,0.94
COC[C@H](C)N(C(=O)CCl)c1c(C)csc1C,1.08,1,0.983,0.951,0.95,1,0.981,1.04,0.976,1
CC(C)(COCc1cccc(Oc2ccccc2)c1)c1ccc(OC(F)(F)Br)cc1,0.955,0.982,0.973,1.01,1.04,0.976,1.02,0.966,1.01,0.953
COC(=O)N(C(=O)N1CO[C@@]2(C(=O)OC)Cc3cc(Cl)ccc3C2=N1)c1ccc(OC(F)(F)F)cc1,0.961,0.952,0.965,0.982,0.965,0.873,0.98,0.83,0.916,0.884
CCOC(=O)OC1=C(c2cc(C)ccc2C)C(=O)NC12CCC(OC)CC2 (stereo not given),0.953,1,0.995,0.996,1.04,0.971,0.982,0.996,0.977,0.997
CCC/C(=N\OCC)C1=C(O)CC(CC(C)SCC)CC1=O (stereo not given),0.936,1.01,0.989,1.02,0.974,0.992,1.01,0.85,1.01,1.01
C[C@H]1[C@H](c2ccc(Cl)cc2)SC(=O)N1C(=O)NC1CCCCC1,0.988,0.91,0.965,0.945,1.13,0.952,0.943,0.923,0.987,0.928
CNC(=O)/C(=N/OC)c1ccccc1Oc1ccccc1,0.883,1.01,0.972,0.982,1.02,0.975,0.997,0.942,1,0.998
COC(=O)c1ccccc1S(=O)(=O)NC(=O)Nc1nc(C)cc(C)n1,1.07,0.962,0.988,0.968,0.859,0.979,1.02,1.1,1,0.949
CC(C)Oc1cc(-n2nc(C(C)(C)C)oc2=O)c(Cl)cc1Cl,1.21,0.984,0.942,0.982,0.884,0.987,0.898,0.962,0.932,0.921
CC(C)(C)c1ccc(CCOc2ncnc3ccccc23)cc1,1.16,0.952,0.973,0.921,0.872,0.975,0.944,0.996,0.98,0.943
CCOP(=S)(NC(C)CC)Oc1cc(C)ccc1[N+](=O)[O-] (stereo not given),0.974,0.947,0.946,1.01,0.865,0.955,0.917,0.965,1.03,0.985

# From the supplement of paper PMC12669032
